ClpP mod = qHTS Assay for Activators of ClpP; ATP-dependent Clp protease proteolytic subunit (Bacillus subtilis (strain 168)), P80244; purified B. subtilis ClpP, FRET peptide cleavage, 20 min; Potency, µM (top dose mostly 57.5 µM), without a hit: at the top dose activity change, negative = active; 1.9% of 340,000 active; active means well fitted falling curve with a large enough effect; inconclusive means small, poorly fitted or top-dose-only effect; inactive means no such curve, though single readings can be large or run the other way; further: potency means the concentration at half of the fitted maximal effect; the source files actives as falling curves though it sought activators and does not explain the sign; nearly all actives have a fitted effect of over 65% in size
Target sequence (P80244 whole entry, looked up): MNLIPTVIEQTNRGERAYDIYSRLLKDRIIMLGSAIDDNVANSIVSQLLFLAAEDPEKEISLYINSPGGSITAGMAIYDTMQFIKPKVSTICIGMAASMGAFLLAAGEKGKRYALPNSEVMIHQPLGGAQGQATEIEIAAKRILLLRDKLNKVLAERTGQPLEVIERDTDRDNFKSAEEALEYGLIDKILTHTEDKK
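Buffer: 100 mM Tris/HCl pH8, 100 mM KCl, 0.05% low protease BSA, 2.5% glycerol, 0.01% Tween-20. ClpP 10 microg/mL final; 20 min RT; delta FRET normalized to ADEP and DMSO controls.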
IL-2 act = activates IL-2 in a cell-based reporter assay. IL-2 activation reporter assay, cell-based qHTS; stimulated with anti-CD3/CD4/CD28 beads; in transgenic mouse T cells. activation, % (series mostly up to about 46 µM). 0.065% of 360,000 active; in the data active means activation above about 50%; inconclusive means mostly about 30% to 49%; further: 0% is about no effect
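Readout is EGFP and DsRed signal by fluorescent plate cytometry after 18 h at 37 degrees C. Transgenic mouse T cells (750/well) received compound for 60 min before bead stimulation (anti-CD3, anti-CD4, anti-CD28); memory T cells served as non-tolerant control.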
PKM2 activator = activators of human pyruvate kinase M2; purified PKM2, Kinase-Glo ATP luminescence, activation; response scale: 0% is enzyme alone, no compound; Potency, µM (highest dose often 57.5 µM), for inactives: at the top dose activation, hits mostly activators; 0.34% of 260,000 active; AID 1631; further: potency means the concentration at half of the fitted maximal effect; on the % scale 0 is the no-effect control and ±100 the full control effect; nearly all actives have a fitted effect of over 55% in size
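ATP formation by purified human PK-M2, quantified via coupled luciferase luminescence after 1 h at room temperature with 0.1 mM ADP and 0.5 mM PEP final.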
NPSR antag = antagonists of human neuropeptide S receptor cAMP signaling. Q6W5P4. CHO-NPSR cells, cAMP TR-FRET, antagonist mode. Potency, µM (series often up to 38.3 µM), without a hit: top-dose activity change, negative = inhibition, usual class: inhibitors. 1% of 220,000 active. AID 1461; further: potency means the concentration at half of the fitted maximal effect; on the % scale 0 is the no-effect control and ±100 the full control effect; nearly all actives have a fitted effect of over 50% in size
Target sequence (Q6W5P4 whole entry, looked up): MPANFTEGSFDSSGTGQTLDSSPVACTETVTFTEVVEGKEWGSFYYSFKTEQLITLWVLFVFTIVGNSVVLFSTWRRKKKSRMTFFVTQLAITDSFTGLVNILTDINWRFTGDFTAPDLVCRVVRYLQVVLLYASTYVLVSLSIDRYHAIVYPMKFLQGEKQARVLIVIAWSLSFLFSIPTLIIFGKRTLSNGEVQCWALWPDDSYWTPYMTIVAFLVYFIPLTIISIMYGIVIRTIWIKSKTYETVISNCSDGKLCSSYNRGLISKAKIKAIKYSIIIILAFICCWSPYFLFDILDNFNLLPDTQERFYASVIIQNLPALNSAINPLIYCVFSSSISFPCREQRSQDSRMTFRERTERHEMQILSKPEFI
* hit, by the source's call; ? = inconclusive; . = no result shown; [ ] = dose if it differs, or a comment. Hits are enriched below; roughly 2% of the tested compounds scored in any of these assays. Unless noted, the call rests on the fitted dose curve; in most records, active means well fitted curve in the direction sought with a large enough effect; inconclusive means small, poorly fitted or top-dose-only effect, or another doubt; inactive means no such curve, though single readings can be large; an effect the other way counts as inactive or inconclusive.

SMILES | ClpP mod | IL-2 act | PKM2 activator | NPSR antag
Cc1onc(-c2ccccc2)c1C(=O)Nc1nc(-c2ccccc2)cs1 | -19% | 1 | 0% | -23%[46.1 µM]
NC(=O)c1ccc(NC(=O)CSc2nnc(-c3ccc4c(c3)OCO4)o2)cc1 | -16% | 0 | . | .
CCOc1nc(N=C(N)N)nc2c(C)cccc12 | 16µM* | -1 | -4% | -7%[46.1 µM]
Cc1cc(C)n(-c2nc3ccccc3[nH]c2=O)n1 | 28µM* | -3 | 7% | -1%
O=c1oc2ccccc2cc1-c1nc(-c2ccccc2)no1 | 28µM* | -1 | -7% | -19%[46.1 µM]
COc1ccc(CC(=O)Nc2ccc(-c3cn4ccc(C)cc4n3)cc2)cc1 | 16µM* | 0 | 0% | -3%[46.1 µM]
Cc1cccc(NC(=O)Nc2ccc(C)c(C)c2)n1 | 0% | -3 | -6% | -17%[46.1 µM]
Cc1cccc(CN2C(=O)N/C(=C/c3cc(C)n(-c4cc(C)ccn4)c3C)C2=O)c1 | -9% | 1 | -3% | 16µM*
Cc1nn(S(=O)(=O)c2cccs2)c(C)c1Sc1ccccc1 | . | . | 16µM* | -27%[46.1 µM]
CCOC(=O)C1CCN(c2nc(C)cc(C)c2C#N)CC1 | . | -2 | 3% | -16%
Cc1ccc(O)c(CC(C)C)n1 | 3.5µM* | 0 | -1% | -3%[46.1 µM]
CCOC(=O)C1=C(C)NC2=C(C(=O)CC(C)(C)C2)C1c1cccc(C)n1 (stereo not drawn) | 32µM* | -2 | 1% | 20%[46.1 µM]
O=c1c(O)c(-c2ccc3c(c2)OCO3)oc2ccccc12 | -10% | 1 | -1% | 6%[46.1 µM]
CCN(CC)c1ccc(C2C(C(=O)OCCOC)=C(C)NC3=C2C(=O)CC(C)(C)C3)cc1 (stereo not drawn) | 28µM* | 1 | ? | -3%[46.1 µM]
O=C(NC1CC1)c1cccc(NC(=O)C2CCC2)c1 | -1% | 0 | . | .
Cc1cc(N2CCCCC2)nc2ccc(NC(=O)c3cccc(F)c3)cc12 | -5% | . | . | .
O=C1C=CC(=O)N1c1ccc(Sc2ccc([N+](=O)[O-])cc2)cc1 | . | . | 32µM* | 30%
CCOc1ccccc1NC(=O)COC(=O)c1cc(C(=O)OC)cc([N+](=O)[O-])c1 | -1% | -4 | 5% | 4%
COc1ccc(-c2cn3cc(Cl)ccc3n2)cc1OC | ? | 0 | 2% | -22%[46.1 µM]
COc1ccc(-c2cc(C(F)F)n3ncc(C(=O)N4CCN(C)CC4)c3n2)cc1 | 25µM* | 3 | -7% | -6%[46.1 µM]
Clc1ccc(C2=C3CCCCn4c(-c5ccccc5)c[n+](c43)C2)cc1 | 10µM* | 2 | -1% | ?
CCCCC(=O)NC(Nc1cc(C)ccn1)(C(=O)OCC)C(F)(F)F (stereo not drawn) | 25µM* | 0 | 0% | -6%[46.1 µM]
CC(=O)N(C1=C(Cl)C(=O)c2ccccc2C1=O)C1CCCCC1 | 0% | -1 | 3.5µM* | 6.3µM*
CC(C)C1N=C2c3ccccc3N=C(SCC#N)N2C1=O (stereo not drawn) | 13µM* | -2 | 0% | -4%[46.1 µM]
COc1cc(/C=C2/C(=O)c3cccc([N+](=O)[O-])c3C2=O)c(Br)cc1O | 1% | -1 | -50% | 10µM*
SMILES | ClpP mod | IL-2 act | PKM2 activator | NPSR antag
O=C(Nc1ccc2c(c1)OCO2)C(c1ccccc1)N1CCCCC1 (stereo not drawn) | 2% | 0 | 5% | -2%[46.1 µM]
Cc1cc(C)n2nc(C(=O)N3CCCC(N4CCN(c5ccccc5C)CC4)C3)cc2n1 (stereo not drawn) | 28µM* | -3 | 0% | .
S=c1nc(-c2ccccc2)[nH]c2ccccc12 | 1% | -3 | -4% | -37%
Clc1ccc2oc(-c3ccccc3)nc2c1 | -14% | -3 | -11% | -6%[46.1 µM]
O=C(CNC(=O)c1ccco1)NCC(=O)OCc1ccc(C(=O)Oc2ccc(Cl)cc2)cc1 | 1% | -2 | 2% | -8%[46.1 µM]
O=C(Nc1ccc2c(c1)C(=O)N(CC1CCCO1)C2=O)c1ccccc1Br (stereo not drawn) | 22µM* | -3 | 1% | -2%[46.1 µM]
Cc1ccc(-n2nc(CO)c(C(=O)NCCCc3ccccc3)n2)cc1C | 32µM* | . | . | .
CCN(Cc1cc2cc(OC)ccc2[nH]c1=O)C(=O)c1ccncc1 | ? | 0 | 0% | 0%[46.1 µM]
CCN1C(=O)/C(=C/C=C2\C=CN(CC)c3ccccc32)SC1=S | 2% | 0 | -26% | 3.2µM*
COCCCNC(=O)CSc1nc(-c2cccc(F)c2)[nH]c1-c1ccccc1 | 28µM* | . | . | .
Clc1ccc2[nH]c3c(c2c1)CCc1cn[nH]c1-3 | 28µM* | 0 | -2% | -5%[46.1 µM]
O=S(=O)(NCc1ccc2c(c1)OCO2)c1ccc2oc3ccccc3c2c1 | -4% | 3 | . | .
Oc1c(C(c2ccc(Cl)cc2)N2CCCC2)cc(Cl)c2cccnc12 (stereo not drawn) | 1% | -4 | 0% | -57%
CCCCc1cc(=O)oc2c(C)c(OCC(=O)N3CCC(C(=O)O)(c4ccccc4)CC3)ccc12 | 4% | 0 | -2% | .
CCOc1cc(S(=O)(=O)NCc2ccc(OC)cc2)c(OCC)cc1-n1cnnn1 | 22µM* | 1 | -1% | -10%[46.1 µM]
CCOC(=O)c1c(-c2ccccc2)oc2ccc(OC)cc12 | 10µM* | -4 | 2% | -13%[46.1 µM]
CCNc1oc(-c2ccc(COc3ccc(Cl)cc3)o2)nc1C#N | -179% | . | . | .
Cc1ccc(NS(=O)(=O)c2cccc(C(=O)N3CCCCCC3)c2)cc1 | 0% | -4 | . | .
Cc1ccccc1OCC(O)Cn1c(=N)n(Cc2ccccc2)c2ccccc21 (stereo not drawn) | . | -2 | 4% | 10µM*
CCCCOc1ccc(-c2nnn(CC(=O)Nc3ncc(CC(=O)OCC)s3)n2)cc1 | -3% | 1 | 1% | -20%[46.1 µM]
O=C(OCc1cnc(Cl)s1)c1ccccc1Cl | -1% | 0 | 6% | -7%[46.1 µM]
O=C1c2ccccc2NC2CCCCCN12 (stereo not drawn) | 13µM* | 0 | 6% | 8%[46.1 µM]
CCOC(=O)N1CCN(C(=O)c2ccc3nc4ccc(Cl)cc4c(=O)n3c2)CC1 | 14µM* | 0 | -2% | 1%[46.1 µM]
COc1cc(-c2nc3c(c(C)nn3-c3ccccc3)c3cc(OC)c(OC)cc23)ccc1O | 7.9µM* | -1 | 9% | -18%[46.1 µM]
COc1ccc(N=C2S/C(=C\c3ccc(OCC(=O)O)cc3)C(=O)N2CCc2c[nH]c3ccccc23)cc1 | . | -3 | 2.8µM* | -2%
CSC(=NNC(=O)c1ccc(O)cc1)SC | 28µM* | 0 | -22% | -6%[46.1 µM]
Cc1noc(C)c1CSc1nc2ccccc2c(=O)n1-c1ccc(Cl)cc1 | -4% | -3 | -1% | 10µM*
Cc1cccc(NC(=O)c2cnc3sccn3c2=O)n1 | -7% | -1 | . | .
c1ccc2c3c([nH]c2c1)-c1[nH]ncc1CC3 | 13µM* | 0 | 2% | 19%[46.1 µM]

Screens: PubChem BioAssay, National Center for Advancing Translational Sciences (NCATS)
